# Sampled rows, rich in hits. Any-hit rate of the full collection: about 4.1%.
# hgDAF12 agonist = H. glycines DAF-12 receptor agonists, primary screen, cell-based, luminescence, HEK293, GAL4 fusion, UAS-luciferase | Nuclear hormone receptor DAF-12 (Heterodera glycines), GAL4 fusion | HEK293 GAL4-hgDAF12 UAS-luciferase reporter, agonist luminescence; normalized to butyrate control | activation, % at 6.8 µM | hit rate 1.8% among 370,000 | AID 687014, 2013;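 active = activation above a cutoff set at the mean of all screened compounds plus 3 SD, cut at about 10% in these data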;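 note: 0% = DMSO wells and 100% = sodium butyrate wells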
# DAX1 inh-1 = DAX1 (NR0B1) inhibitors, primary screen, cell-based, HEK293, Gal4-DAX1, luciferase luminescence; HEK293 Gal4-DAX1 luciferase reporter; inhibition, % at 6.75 µM; hit rate 0.99% among 340,000; AID 504766, 2011;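 active = inhibition above the mean over all tested compounds plus 3 SD, cut at about 4.2% in these data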;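 note: 0% = DAX1-transfected cells with DMSO and 100% = empty-vector control cells with DMSO; inhibition shows as a rise in luminescence from relieved DAX1 repression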
# Target sequence (P51843 207-470 limits assumed): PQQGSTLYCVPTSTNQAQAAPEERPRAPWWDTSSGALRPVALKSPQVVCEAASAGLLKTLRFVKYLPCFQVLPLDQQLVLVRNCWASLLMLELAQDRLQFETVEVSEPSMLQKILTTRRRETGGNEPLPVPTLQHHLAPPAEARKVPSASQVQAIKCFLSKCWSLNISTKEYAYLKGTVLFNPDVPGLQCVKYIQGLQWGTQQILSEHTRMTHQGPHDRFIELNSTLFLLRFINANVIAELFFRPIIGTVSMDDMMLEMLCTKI
# DAX1 inh-2 = DAX1 (NR0B1) inhibitors on StAR promoter, primary screen, cell-based, luminescence, SF-1 (NR5A1), full-length DAX-1; inhibition, % at 6.8 µM; hit rate 1.1% among 370,000; HEK293T StAR-luciferase reporter, SF-1/DAX-1 repression relief;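 active = inhibition above the mean over all tested compounds plus 3 SD, cut at about 3.6% in these data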;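 note: 0% = DAX-1 cells with DMSO and 100% = cells lacking DAX-1 with DMSO; higher inhibition means more luminescence from relief of DAX-1 repression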
# ssDAF-12 act = S. stercoralis DAF-12 nuclear receptor activators, primary screen, cell-based, luminescence, HEK293, GRIP1 co-expression, lit1-tk-luc; Nuclear hormone receptor DAF-12 (Strongyloides stercoralis); HEK293 ssDAF-12/GRIP1 lit1-tk-luc reporter; % of 3 µM dafachronic acid response; activation, % at 6.8 µM; hit rate 1% among 370,000; AID 652126, 2013;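 active = activation above the mean over all tested compounds plus 3 SD, cut at about 0.9% in these data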;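 note: 0% = DMSO-only wells and 100% = 3 µM delta7-dafachronic acid wells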
# hcDAF-12 act = H. contortus DAF-12 nuclear receptor activators, primary screen, cell-based, luminescence, HEK293, lit1-tk-luc reporter; HEK293 hcDAF-12 lit1-tk-luc reporter; 0% DMSO, 100% Δ7-dafachronic acid; activation, % at 6.8 µM; hit rate 1.4% among 370,000; AID 652067, 2013;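 active = activation above the mean of all tested compounds plus 3 SD, cut at about 5.5% in these data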;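 note: 100% = response to 3 µM Δ7-dafachronic acid high control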
# hgDAF12 ag = H. glycines DAF-12 receptor agonists, confirmation, cell-based, luminescence, HEK293, GAL4-LBD fusion | activation, % at 6.8 µM | HEK293 GAL4-hgDAF12 luciferase reporter, agonist mode; percent of butyrate response | hit rate 80% among 3,300 | shares compounds with hgDAF12 agonist | AID 743050, 2013;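 active = mean activation over triplicate wells above the hit cutoff derived from the earlier primary screen, cut at about 11% in these data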;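 note: 0% = DMSO low control and 100% = 2 mM sodium butyrate high control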
# LXR ag 2 = LXR agonists, Gal4 luciferase reporter, confirmation, counter-screen for hgDAF-12 agonist project, cell-based, luminescence, HEK293, H. glycines campaign | shares compounds with hgDAF12 agonist | 24 h | activation, % at 6.8 µM | 3,300 tested, under 10 active;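 active = mean activation of the triplicate above a set limit carried over from the primary screen, none filed active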
# * hit, by the source's call; / = not tested or not shown.
SMILES,hgDAF12 agonist,DAX1 inh-1,DAX1 inh-2,ssDAF-12 act,hcDAF-12 act,hgDAF12 ag,LXR ag 2
Clc1cccc(CNC2CCC23CCCCC3)c1 (stereo not drawn),2.9,/,/,-0.9,-1.2,/,/
CC(C)(C)c1cc(NC(=O)c2cccc([N+](=O)[O-])c2)no1,/,1.1,/,/,/,/,/
O=C(Cc1cccs1)N/N=C\c1ccccc1,9.7,/,-0.2,-0.8,-0.5,/,/
COc1ccc(C(CC(=O)Nc2nccs2)n2cccc2)cc1 (stereo not drawn),15.8*,3.1,2.5,0.9*,3.3,15.8*,0.7
COC(=O)[C@]12C[C@H](CC(=O)N3CCOCC3)C(=O)N(Cc3ccc4c(c3)OCO4)C1=C[C@H](C(C)C)O[C@@H]2C1CC1,-0.6,/,0.3,-0.3,-3.0,/,/
Cc1cc(C)n(-c2nnc(NC34CC5CC(CC(C5)C3)C4)nn2)n1,13.3*,0.8,2.8,0.6,5.0,15.4*,0.6
CCOc1ccc(OCc2cccc(C(=O)N/N=C/c3cccnc3)c2)cc1,15.0*,-6.5,3.7*,0.1,4.3,19.1*,0.7
CC1=C(O)c2ccccc2C(=O)C1=O,0.3,/,-1.0,-1.6,-2.4,/,/
C/C(CC(=O)NC1CCCCC1)=N\NC(=O)c1ccccn1,19.5*,3.0,3.3,0.1,4.1,4.3,0.2
CCOC(=O)C(Cc1c[nH]c2ccccc12)NC(=O)c1ccccc1Br (stereo not drawn),13.6*,0.9,0.4,-0.7,3.4,5.2,0.1
Cc1ccc(OCC(=O)O/N=C(\N)c2ccccn2)cc1,14.6*,3.1,3.8*,-0.1,4.2,13.6*,0.4
COc1ccc(Nc2nnc(-c3ccc4c(c3)OCO4)o2)cc1,22.1*,/,3.4,1.5*,5.8*,17.5*,0.9
CC(C(=O)N1CCc2ccccc21)N1CCN(S(=O)(=O)c2cccs2)CC1 (stereo not drawn),-0.8,-0.7,-0.4,-1.3,-1.1,/,/
CC(C)CCNC(=O)CSc1nc2c(c(=O)[nH]1)CCC2,-1.6,/,/,-2.1,-1.2,/,/
O=C1NC(c2ccc3ccccc3c2)Nc2ccccc21 (stereo not drawn),14.4*,3.1,1.9,0.1,3.4,12.9*,0.5
Cc1ccc(Nc2cc(-n3cccn3)ncn2)c(C)c1,15.2*,2.9,3.1,-0.7,-0.9,11.5*,0.6
CCN(CC)c1ccc(/C=C/c2ccc3ccc(OC)cc3[n+]2CC)cc1,-9.8,-4.0,-1.8,-2.4,-5.1,/,/
CC(NC(=O)c1cc2c(=O)n(C)c3ccccc3c2n1C)c1ccc2c(c1)OCCO2 (stereo not drawn),17.4*,-0.1,0.5,-0.6,-1.3,-4.1,0.0
Nc1ccc(-c2nc3cc([N+](=O)[O-])ccc3o2)cc1,23.6*,5.7*,2.5,0.7,5.7*,19.6*,0.9
O=C(NC(=S)Nc1cccc2[nH]ncc12)c1ccccc1,21.8*,0.4,2.0,-1.4,0.8,16.2*,0.3
Fc1cccc2sc(Nc3nc4cc5c(cc4s3)OCO5)nc12,15.9*,0.7,3.2,1.1*,6.3*,13.6*,0.6
Cc1ccc(Nc2nc(C)cs2)cc1,16.4*,0.6,2.2,-0.1,4.0,14.1*,0.9
O=C1c2ccccc2NC(c2ccc(-c3ccc(C(F)(F)F)cc3)o2)N1O (stereo not drawn),0.7,3.2,-1.1,-1.5,-1.5,/,/
Nc1ccc2ccc(N)cc2c1,-4.0,/,-2.2,-1.3,-0.5,/,/
O=C(CCS(=O)(=O)c1ccccc1)Nc1cccc(-c2nc3ccccc3s2)c1,5.1,0.2,1.8,-1.6,2.8,/,/

# Screening data deposited in PubChem BioAssay by The Scripps Research Institute Molecular Screening Center.
